# Measurements published in the supplement of paper PMC6555819.
# Assays:
# Experiment in all cases: PBM binding z-score (relative to random genomic background probes); higher = stronger binding; sequences stand for … in GC…GCGATTGACAGCGTAGAATGAAGG
# [1] = system: PPARg:RXRa DBDmut IVT, anti-RXR (DBD mutation: RXRa K156A/R161A, NR concentration 270 nM, RXRa partner concentration 90 nM)
# How it was run: (§1)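 Ligand-free nuclear receptor dimers were applied to custom Agilent 4×180K protein-binding microarrays whose double-stranded probes carried direct-repeat seeds, single-nucleotide variants, half-site ablations and random human genomic background sequences in 34-nt variable regions. Incubation lasted 1 h. Binding z-scores were computed against the random background probes from regression-normalized fluorescence.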
# [2] = system: PPARg:RXRa IVT, anti-PPARg (NR concentration 270 nM, RXRa partner concentration 90 nM)
# How it was run: as §1
# [3] = system: PPARg DBDmut:RXRa IVT, anti-PPARg (DBD mutation: PPARg1 K132A/R137A, NR concentration 270 nM, RXRa partner concentration 90 nM)
# How it was run: as §1
# [4] = system: PPARg DBDmut IVT, anti-PPARg (DBD mutation: PPARg1 K132A/R137A, NR concentration 270 nM)
# How it was run: as §1
# [5] = system: PPARg homodimer (NR concentration 180 nM)
# How it was run: as §1
# [6] = system: PXR:RXRa (NR concentration 270 nM, RXRa partner concentration 90 nM)
# How it was run: as §1
# [7] = system: PXR homodimer (NR concentration 270 nM)
# How it was run: as §1
# [8] = system: RARa:RXR (NR concentration 270 nM, RXRa partner concentration 90 nM)
# How it was run: as §1
# [9] = system: RARa homodimer (NR concentration 270 nM)
# How it was run: as §1
# [10] = system: RARb:RXRa (NR concentration 270 nM, RXRa partner concentration 90 nM)
# How it was run: as §1
# [11] = system: RARb homodimer (NR concentration 270 nM)
# How it was run: as §1
# [12] = system: RARg:RXRa (NR concentration 270 nM, RXRa partner concentration 90 nM)
# How it was run: as §1
# [13] = system: RARg homodimer (NR concentration 270 nM)
# How it was run: as §1
# [14] = system: RXRa DBDmut IVT, anti-RXR (DBD mutation: RXRa K156A/R161A, NR concentration 90 nM)
# How it was run: as §1
# [15] = system: RXRa homodimer (NR concentration 180 nM)
# How it was run: as §1
# [16] = system: THRa:RXRa (NR concentration 90 nM, RXRa partner concentration 90 nM)
# How it was run: as §1
# [17] = system: THRa homodimer (NR concentration 90 nM)
# How it was run: as §1
# [18] = system: VDR homodimer (NR concentration 270 nM)
# How it was run: as §1
Sequence,PBM binding z-score [1],PBM binding z-score [2],PBM binding z-score [3],PBM binding z-score [4],PBM binding z-score [5],PBM binding z-score [6],PBM binding z-score [7],PBM binding z-score [8],PBM binding z-score [9],PBM binding z-score [10],PBM binding z-score [11],PBM binding z-score [12],PBM binding z-score [13],PBM binding z-score [14],PBM binding z-score [15],PBM binding z-score [16],PBM binding z-score [17],PBM binding z-score [18]
ACTAGCAGGCCAAATTTGGGTCACTCAAACAAAG,2.87,4.17,0.302,0.302,0.993,0.803,-0.346,1.72,-0.199,1.54,2.36,2.39,1.39,0.0631,0.936,2.45,0.758,-0.0164
AGAATGAGGTTATACGTAGAACAGGGAAGAAAGT,4,1.9,1.52,1.09,1.26,1.09,0.773,1.36,-0.459,1.36,0.739,1.6,1.14,1.5,2.13,2.04,0.323,1.03
TCTCGGAGGACACGAGGGTCAGAGCTTTCCAGAG,1.25,0.292,-0.358,-0.909,0.294,0.835,-0.16,1.46,-0.665,2.38,2.81,2.58,2.96,0.569,1.33,2.48,0.409,0.685
AATACAGGGTCACTAGGCCAGTGTAGGTACGAAT,4.34,5.58,1.71,1.25,2.55,3.37,0.255,4.63,0.647,4.13,3.48,5.29,5.09,2.82,6.04,3.4,1.26,2.89
CGTCCAAGGTCAGCAGGTCAGTAAAAGCGACGTG,2.72,3.62,0.159,-0.726,3.33,3.43,0.607,4.46,0.549,5.51,4.97,6.32,6.68,2.49,5.07,3.97,2.48,1.81
TCTGCCAGGTCAGTTGGTCAGCTAACGAGCTGCC,1.26,1.9,-0.28,0.0313,0.213,0.349,-0.79,0.976,-1.08,3.29,2.77,2.86,3.55,0.569,1.12,2.11,0.521,-0.514
CCTACTGGGCCAAGGTCATCGATCAGTCAAAGCA,4,4.6,-0.807,-0.598,1.98,3.71,0.25,4.34,0.517,3.65,3.75,4.18,3.9,0.883,3.79,3.68,2.69,2.38
AGAACGGGGGCAATGAGTTGATAGCACGGGTGGC,4.36,5.56,9.77,9.9,1.96,3.74,6.38,2.68,1.18,3.02,1.83,2.87,2.43,3.17,2.3,2.45,1.33,5.08
GAATATAGGTAATACAAGGTGAAAGTCCGATTGT,6.67,6.08,2.27,1.21,1.32,0.776,0.722,1.33,1.55,0.909,1.27,0.944,0.872,0.644,0.89,4.2,1.38,0.435
ATCGAAAGGACGTGAGGTGAGTATACAGAAAGGC,-0.822,0.152,1.3,0.397,0.165,-0.361,-0.0869,0.0924,0.0832,1.09,0.895,0.703,1.12,-0.854,0.282,1.89,0.987,0.126
TCGAGTAGGTTAGTCGGGACATTCAGCCAACATA,1.85,1.48,-0.367,-1.31,-0.431,-0.161,-0.242,0.166,-0.452,0.165,0.0324,-0.106,0.0152,0.327,0.107,1.39,0.328,0.0666
ATCGAGAGGTCGTGAGGTGAGTATACAGAAAGGC,0.135,2.04,1.16,0.618,1.02,2.66,0.102,3.54,0.567,3.05,2.4,3.66,3.28,1.43,4.24,3.36,1.63,1.87
CGAACGAGGGAATGAGTTGATAGCAAATGCCGAT,-0.446,-0.487,-0.561,0.167,-0.451,-0.632,-0.33,-0.875,-0.143,-0.567,-0.933,-0.383,0.11,-0.064,-0.465,-0.489,-0.692,0.188
ATATGTAGGTTCGCTGGGGTCATTCAGACTAGGC,3.5,3.76,1.92,1.5,2.78,6.18,12.4,6.02,1.12,2.72,3.35,4.07,2.35,3.6,5.54,4.11,3.34,9.1
CCGACTGGAGCATAAGGTTACCATAAGCCAGCCC,0.771,0.172,-0.467,-1.49,-0.0887,0.241,-0.0972,1.11,0.0423,0.916,1.28,0.447,0.266,0.0357,0.901,1.96,1.77,0.144
CCTACTGGGCCACGAAAGGTTATTGATTCAGTGA,5.07,5.34,0.351,-0.129,0.506,1.43,0.179,1.78,0.179,1.39,1.98,1.1,1.08,-0.0139,1.2,1.66,0.302,0.238
ACAGACAGGTGATGAAGGTAACTCCGGCTATCAT,0.0958,0.462,0.468,0.294,-0.227,0.0944,-0.1,0.357,0.0561,0.429,0.376,0.136,0.355,-0.394,0.346,0.328,0.183,-0.00954
TCTTTTAGATCAGCAGGTTAAGAAAGCTGGCCAA,1.92,0.4,0.922,0.837,0.344,0.321,0.072,0.753,0.437,0.563,0.0082,0.209,0.197,1.02,0.581,0.357,-0.515,0.00166
TCTCGGAGGACACGAAAGGCCAGAGCTCGACATC,1.19,-0.0515,-0.613,-0.159,-0.541,-0.141,-0.472,0.327,-0.569,1.82,1.53,0.946,1.9,0.804,0.296,1.54,0.338,-0.482
AATAAAGGGTCACTAGGCCAGAGTAGGTACGAAT,4.52,6.06,1.89,1.25,2.96,3.13,0.43,4.07,1.9,5.16,4.18,5.83,6.43,2.48,5.89,2.82,0.263,2.36
CCTGTTAGGTCATGGTCAGCTAATCTACAGTATG,3.41,2.86,0.756,1.29,2.12,1.77,0.504,2.9,0.828,4.16,3.36,4.05,4.61,2,2.89,3.73,2.91,0.791
GGAACGAGGGCAAAGTTGAGAGCATCTGTCGACG,4.15,4.7,0.813,0.305,0.644,1.42,-0.0151,2.15,-0.358,2.61,1.51,2.51,1.87,2.46,2.33,1.53,-0.419,1.38
GGAACGAGGGCATGTTGATAGCAGAGTTTGATGG,2.6,1.79,0.588,-0.313,0.877,0.633,0.542,0.117,0.262,1.81,1.11,0.813,1.38,2.25,0.438,1.1,0.428,1.6
AGAATGAGGATATTAAGATCAGGGAATTGCGGTC,-0.168,0.03,0.947,0.486,-0.141,-0.209,0.0307,-0.171,0.578,-0.259,-0.295,0.0101,0.354,0.0131,0.0885,0.447,-0.112,0.17
CGTCAAAGTTCAACTAAGGTAACGTCAAGCACGC,0.771,2.28,0.0665,0.943,3.82,5.69,4.39,4.56,1.85,5.3,4.4,5.96,6.81,4.8,4.81,5.05,1.86,3.9
ATACCAAGGTGATCCTGAGGTCGTTGATACTAAC,0.567,1.08,0.87,0.266,0.931,3.21,1.41,2.34,0.52,1.39,1.82,2.54,0.948,0.968,2.08,3.67,2.52,2.87
CCGAGTAGCTTATGGGGCATTCAGGCAACGGTGA,0.454,0.117,-1.42,-1.07,-0.422,-0.731,-0.54,-0.568,-0.432,-0.266,-0.2,-0.278,-0.43,0.0685,-0.245,-0.153,-0.655,-0.541
AGTCAAAGTTCACAAGGTAACGTAAGATTCAGCT,0.681,3.67,1.19,0.956,3.05,4.78,2.84,4.51,2.08,4.82,3.97,5.73,6.02,4.32,4.74,3.06,0.961,3.66
TCTATTGGTTGAAGGGCAACCGACGAGTCCGTTT,1.93,0.82,0.765,0.266,1.09,0.725,0.614,0.74,0.718,1.55,1.17,0.455,0.586,1.37,0.744,0.279,0.101,1.24
